Screening results: PubChem BioAssay, several laboratories
CatS block = human cathepsin S inhibition; recombinant cathepsin S, AMC dipeptide fluorescence, pooled mixtures; inhibition, %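 (tested at 5 µM per compound within 10-compound mixtures)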; hit rate 0.06% among 62,000; in the data active = inhibition above about 32%, passing the limit was not always enough; inconclusive = no clear call, values can overlap the other calls
Target sequence (P25774 115-331 limits assumed): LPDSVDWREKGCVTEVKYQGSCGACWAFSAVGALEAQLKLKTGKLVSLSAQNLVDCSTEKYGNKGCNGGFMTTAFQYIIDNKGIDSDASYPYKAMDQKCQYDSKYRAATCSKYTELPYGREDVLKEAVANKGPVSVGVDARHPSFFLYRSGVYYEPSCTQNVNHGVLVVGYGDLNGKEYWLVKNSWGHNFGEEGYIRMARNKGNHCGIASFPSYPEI
CatL block = inhibitors of human cathepsin L; purified cathepsin L, fluorogenic substrate, fluorescence; hit rate 0.17% among 58,000; P07711; inhibition, %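 (tested at 10 µM)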; in the data active = inhibition above about 45%
Target sequence (P07711 114-288 limits assumed): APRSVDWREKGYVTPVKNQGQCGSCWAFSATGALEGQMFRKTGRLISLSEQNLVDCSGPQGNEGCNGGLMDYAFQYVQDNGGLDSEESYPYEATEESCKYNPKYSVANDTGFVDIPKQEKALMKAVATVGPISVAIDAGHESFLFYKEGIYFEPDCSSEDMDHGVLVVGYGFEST
Target sequence (P07711 292-333 limits assumed): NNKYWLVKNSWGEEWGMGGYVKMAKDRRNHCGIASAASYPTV
Hsp90 block = displaces geldanamycin probe from tumor Hsp90; P07900; NCI-N417 lysate Hsp90, Cy3B-geldanamycin FP displacement; inhibition, % at 30 µM; hit rate 0.35% among 64,000;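 active = inhibition above 50%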
CatB mixtures = inhibitors of human cathepsin B in compound mixtures; P07858; Purified cathepsin B, AMC dipeptide fluorescence; inhibition, %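 (ten-compound pools at 5 µM per compound and 50 µM total)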; hit rate 0.06% among 62,000; in the data active = inhibition above about 22%, passing the limit was not always enough; inconclusive = no clear call, values can overlap the other calls
CatB block = human cathepsin B inhibition; P07858; hit rate 0.1% among 63,000; purified cathepsin B, fluorogenic substrate, fluorescence; inhibition, %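 (tested at 10 µM)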; in the data active = inhibition above about 21%
A number is an active result; . = inactive; ? = inconclusive; / = not tested or not shown. Most compounds without a hit are left out; they make up all but 0.6% or so of the library.

SMILES	CatS block	CatL block	Hsp90 block	CatB mixtures	CatB block
CCOC(=O)CNS(=O)(=O)c1cc(-c2n[nH]c(=O)c3ccccc23)ccc1C	/	.	.	/	23
NC[C@@H]1O[C@H](C23CC4CC(CC(C4)C2)C3)Cc2c1ccc(O)c2O	/	/	78	/	/
CCCc1c(OCCCOc2ccc(OCC(=O)O)cc2)ccc(C(C)=O)c1O	/	/	.	/	/
COCC(C)NC(=O)C1CC(c2cccc(Br)c2)=NO1 (stereo not given)	.	.	.	.	.
O=C(O)c1ccccc1C(=O)NCc1ccc(F)cc1	.	.	.	.	21
COc1ccc(/C(O)=C2/C(=O)C(=O)N(CCCN(C)C)C2c2cccnc2)cc1 (stereo not given)	.	.	.	.	.
CCOc1ccc2noc3c2c1C(=O)c1ccccc1-3	.	/	.	.	/
COc1ccc(C2=NO[C@@H]3C(=O)N(c4ccc5c(c4)OCCO5)C(=O)[C@H]23)cc1OC	.	.	68	.	.
CCOC(=O)N1CCC(NC(=O)C2CCCCN2S(=O)(=O)c2ccc(F)cc2)CC1 (stereo not given)	.	104	.	.	.
COc1ccc2c(c1)c1c(C)c3cnccc3c(C)c1n2CCCN	/	/	.	/	/
Cc1ccc(S(=O)(=O)Nc2ccc3oc(=O)sc3c2)c(C)c1	.	.	56	.	.
O=c1oc2c3c4c(cc2s1)CCCN4CCC3	.	.	69	.	.
O=S(=O)(NC1CCc2ccccc21)c1ccc(S(=O)(=O)N2CCCC2)cc1 (stereo not given)	.	.	92	.	.
COc1cc(NCCCC(C)=O)c2ncccc2c1	/	/	.	/	/
CCCCOc1ccc(C2C3CN(C(=O)OCC)CC=C3C(C#N)=C(N)C2(C#N)C#N)cc1OC (stereo not given)	.	60	.	.	.
COC(=O)Sc1nc(N2CCOCC2)c2c(c1C#N)CC(C)(C)OC2	/	.	.	/	47
Oc1ccccc1O	/	/	52	/	/
CCOc1ccc(NCC(=O)Nc2ccc(C)cc2C)cc1	.	.	52	.	.
COc1cccc(CN(Cc2cccnc2)S(=O)(=O)c2ccc(-n3cnnn3)c(C)c2)c1OC	.	.	.	.	.
N.N.N.N.N.N.N.N.N.N.N.N.N.N.O.O.[Cl-].[Cl-].[Cl-].[Cl-].[Cl-].[Cl-].[Ru+4].[Ru+5].[Ru+5]	/	/	.	/	/
CC(=O)NC(=O)NC1OC(=O)C(Cl)=C1Cl (stereo not given)	.	.	.	?	21
COc1ccc(N2CCN(c3nc4c(c(=O)n(C)c(=O)n4C)n3CCCc3ccccc3)CC2)cc1	.	.	.	.	.
N[C@H]1CONC1=O	/	/	.	/	/
COc1ccc2c(C)nc(Nc3nc(C)cc(C)n3)nc2c1	.	61	.	.	.
Cc1nnc(SCCn2c(N(C)Cc3ccccc3)nc3c2c(=O)n(C)c(=O)n3C)s1	/	/	.	/	/
SMILES	CatS block	CatL block	Hsp90 block	CatB mixtures	CatB block
CC1CCN(Cc2ccc(NC(=O)C3CCN(c4nnc(-n5cccc5)s4)CC3)cc2)CC1	/	67	.	.	.
CCOC(=O)N1CC=C2C(C#N)=C(N)C(C#N)(C#N)[C@H](c3ccc(OCC)c(OCC)c3)[C@H]2C1	.	.	.	.	.
OCCN(CCO)c1nc(N2CCCCC2)c2nc(N(CCO)CCO)nc(N3CCCCC3)c2n1	.	.	61	.	.
COc1cc(C(=O)NCC(=O)n2nc(C)cc2C)cc(OC)c1OC	/	.	.	/	.
Oc1ccc(C=Nc2cccc3ncccc23)c(O)c1	.	.	.	.	.
COc1ccc(C2=NO[C@@H]3C(=O)N(C4CCCCC4)C(=O)[C@H]23)cc1OC	.	.	.	.	.
O=C(C1CCN(c2nnc(-n3cccc3)s2)CC1)N1CCN(Cc2ccc3c(c2)OCO3)CC1	.	53	.	.	.
N#C/C(=C\c1ccc(O)c(O)c1)C(=O)NCCc1ccccc1	/	/	83	/	/
CC(=O)Nc1ccc(S(=O)(=O)/N=C2\SCCN2S(=O)(=O)c2ccc(NC(C)=O)cc2)cc1	.	79	.	.	.
COc1ccc(-c2[nH]ncc2-c2ccc3c(c2)OCCO3)c(O)c1	.	.	.	.	.
COc1cccc(C(=O)NCC(=O)n2nc(C)cc2C)c1	/	.	121	/	.
N#Cc1c(N)oc(-c2ccco2)c1-c1ccco1	.	.	.	.	.
COc1ccc(CCNC(=O)C2CCN(S(=O)(=O)c3cc(OC)ccc3OC)CC2)cc1	.	46	.	.	.
N#Cc1ccc(CSc2nnc(Nc3ccccc3)s2)cc1	.	.	85	.	.
Nc1nonc1-c1nc2ccccc2n1CC(=O)NC1CCCC1	.	.	.	.	.
Oc1ccc(C=Nc2ccc3ncccc3c2)c(O)c1	/	.	76	/	.
c1ccc2sc(SCc3ccc(-c4nnco4)cc3)nc2c1	.	.	91	.	.
CCOC(=O)c1ccccc1NC(=O)Cn1c(-c2nonc2N)nc2ccccc21	.	.	.	.	59
O=C(C1CCN(c2nnc(N3CCCC3=O)s2)CC1)N1CCN(Cc2ccc3c(c2)OCO3)CC1	.	47	.	.	.
Cc1nc2ncnn2c(C)c1CCC(=O)NCCCN1CCN(c2cccc(Cl)c2)CC1	.	.	.	.	.
O=C(NCCCn1ccnc1)c1noc2c1CCc1ccccc1-2	.	.	63	.	.
COc1ccc(OC)c(C2C(C#N)=C(N)Oc3cc(C)n(Cc4ccccn4)c(=O)c32)c1 (stereo not given)	/	63	.	/	.
CCc1cc(-c2[nH]ncc2-c2ccc3c(c2)OCO3)c(O)cc1O	.	.	96	.	.
COc1ccc(Nc2nc(C)c3ccccc3n2)cc1	.	.	.	.	.
Cc1ccc(Cl)cc1N1CCN(C(=O)C2CCN(c3nnc(-n4cccc4)s3)CC2)CC1	.	.	.	.	.
SMILES	CatS block	CatL block	Hsp90 block	CatB mixtures	CatB block
Oc1ccc(O)cc1	/	/	.	/	/
Cc1ccc(CCP(=O)(O)CN2CCCCC2)cn1	.	.	.	.	.
Nc1nonc1-c1nc2ccccc2n1Cc1ccccc1	.	.	.	43	.
Cc1nc(N2CCN(S(=O)(=O)c3cccc4nonc34)CC2)c2c3c(sc2n1)CCCC3	.	.	.	.	.
COc1cc(NCCN(CC(C)C)CC(C)C)c2ncccc2c1	/	/	.	/	/
c1ccc2c(c1)CCCN2Cc1nnnn1C1CCCC1	.	.	.	.	.
COc1ccc(OC)c(/C=N/c2oc(-c3ccco3)c(-c3ccco3)c2C#N)c1	.	.	55	.	.
CCCCS(=O)(=O)Nc1cc(OC)cc2cccnc12	/	/	.	/	/
O=C(c1cncc(Br)c1)N1CCN(c2ccc(N3CCOCC3)nn2)CC1	.	.	.	.	52
CCOc1cccc(C2C(C#N)=C(N)Oc3cc(C)n(Cc4ccccn4)c(=O)c32)c1OCC (stereo not given)	.	.	.	.	.
CN(C)CCCN1C(=O)C(=O)/C(=C(/O)c2ccc(OCc3ccccc3)cc2)C1c1cccnc1 (stereo not given)	.	/	78	.	.
CCN(C(=O)COc1cc(=O)n(CC)c2ccccc12)c1cccc(Cl)c1	.	.	.	.	25
O=C1c2ccccc2-c2onc3ccc(NCc4ccco4)c1c23	/	.	50	/	.
COc1ccccc1CN(Cc1ccco1)S(=O)(=O)c1ccc(-n2cnnn2)c(OC)c1	60	.	.	.	.
CCOc1cc(N2CCOCC2)c(OCC)cc1NC1=NCCCCC1	.	.	61	.	.
